Where a chain is given by its changes, count along the chain named.
Key:
Assay in all cases: yeast three-hybrid, YBZ-1, SC-Leu-His + 0.5 mM 3-AT, 4 days
Conditions in all cases: tags: N-Gal4 AD-HA kept; label: inside an RPR1-promoter hybrid RNA with tandem MS2 sites; ssRNA
PUM1 PUF domain R5-GIR = PUM1 PUF domain R5-GIR (Homo sapiens, UniProt Q14671 828-1176, C1007G;R1008I;Q1011R)
Method in brief: (§1)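 Each repeat of the Pumilio-1 PUF domain was randomized at its three base-contacting residues, and these libraries were co-expressed from a centromeric plasmid with matching RNA elements in strain YBZ-1. After four days on SC-Leu (input) or SC-Leu-His + 0.5 mM 3-AT (selection), the repeat regions were PCR-amplified and Illumina-sequenced. The interaction score compares variant frequency between input and selection as a log change, computed in log2 with a pseudocount of 1 for absent variants.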

PUM1 PUF domain R1-NLV = PUM1 PUF domain R1-NLV (Homo sapiens, UniProt Q14671 828-1176, S863N;R864L;Q867V)
Method in brief: as §1

PUM1 PUF domain R6-AWE = biological target: T1, PUM1 PUF domain R6-AWE (Homo sapiens, UniProt Q14671 828-1176, N1043A;Y1044W;Q1047E)
T1 sequence: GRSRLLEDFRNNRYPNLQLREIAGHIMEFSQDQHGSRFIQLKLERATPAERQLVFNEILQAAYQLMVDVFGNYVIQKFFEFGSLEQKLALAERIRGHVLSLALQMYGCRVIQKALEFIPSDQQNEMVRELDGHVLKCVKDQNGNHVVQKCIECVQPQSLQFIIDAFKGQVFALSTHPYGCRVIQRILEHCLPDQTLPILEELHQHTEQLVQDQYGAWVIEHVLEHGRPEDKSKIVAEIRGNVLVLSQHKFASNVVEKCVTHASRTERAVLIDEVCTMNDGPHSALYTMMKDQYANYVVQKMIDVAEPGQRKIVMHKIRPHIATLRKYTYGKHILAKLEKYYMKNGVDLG
Method in brief: as §1

PUM1 PUF domain R2-IWE = PUM1 PUF domain R2-IWE (Homo sapiens, UniProt Q14671 828-1176, N899I;Y900W;Q903E)
Method in brief: as §1

PUM1 PUF domain R8-YYF = PUM1 PUF domain R8-YYF (Homo sapiens, UniProt Q14671 828-1176, N1122Y;Q1126F)
Method in brief: as §1

PUM1 PUF domain R3-EWL = PUM1 PUF domain R3-EWL (Homo sapiens, UniProt Q14671 828-1176, C935E;R936W;Q939L)
Method in brief: as §1

PUM1 PUF domain R6-TFK = biological target: T2, PUM1 PUF domain R6-TFK (Homo sapiens, UniProt Q14671 828-1176, N1043T;Y1044F;Q1047K)
T2 sequence: T1 sequence with A216T, W217F, E220K
Method in brief: as §1

PUM1 PUF domain R6-HFF = biological target: T3, PUM1 PUF domain R6-HFF (Homo sapiens, UniProt Q14671 828-1176, N1043H;Y1044F;Q1047F)
T3 sequence: T1 sequence with A216H, W217F, E220F
Method in brief: as §1

PUM1 PUF domain R4-VLY = PUM1 PUF domain R4-VLY (Homo sapiens, UniProt Q14671 828-1176, N971V;H972L;Q975Y)
Method in brief: as §1

PUM1 PUF domain R1-HFK = PUM1 PUF domain R1-HFK (Homo sapiens, UniProt Q14671 828-1176, S863H;R864F;Q867K)
Method in brief: as §1

GGCUAGAACUAGUGGAUCCCCCGGCGCCCGGCGGCUCGAGCCCGGGUAAGUGUUAAUAGUCUGCAUGCCGCCGGGCGCCAUGCCUGCAGGUCGACUCUAGAAAACAUG
binding signal (PUM1 PUF domain R5-GIR): 1.6 log2 enrichment (interaction score)

GGCUAGAACUAGUGGAUCCCCCGGCGCCCGGCGGCUCGAGCCCGGGUAAGUGUAAAUUGUCUGCAUGCCGCCGGGCGCCAUGCCUGCAGGUCGACUCUAGAAAACAUG
binding signal (PUM1 PUF domain R1-NLV): 2.72 log2 enrichment (interaction score)

GGCUAGAACUAGUGGAUCCCCCGGCGCCCGGCGGCUCGAGCCCGGGUAAGUGGAAAUAGUCUGCAUGCCGCCGGGCGCCAUGCCUGCAGGUCGACUCUAGAAAACAUG
binding signal (PUM1 PUF domain R6-AWE): 4.11 log2 enrichment (interaction score)

GGCUAGAACUAGUGGAUCCCCCGGCGCCCGGCGGCUCGAGCCCGGGUAAGUGUAAAAAGUCUGCAUGCCGCCGGGCGCCAUGCCUGCAGGUCGACUCUAGAAAACAUG
binding signal (PUM1 PUF domain R2-IWE): 4.65 log2 enrichment (interaction score)

GGCUAGAACUAGUGGAUCCCCCGGCGCCCGGCGGCUCGAGCCCGGGUAAGCGUAAAUAGUCUGCAUGCCGCCGGGCGCCAUGCCUGCAGGUCGACUCUAGAAAACAUG
binding signal (PUM1 PUF domain R8-YYF): 5.85 log2 enrichment (interaction score)

GGCUAGAACUAGUGGAUCCCCCGGCGCCCGGCGGCUCGAGCCCGGGUAAGUGUAAAUAGUCUGCAUGCCGCCGGGCGCCAUGCCUGCAGGUCGACUCUAGAAAACAUG
binding signal (PUM1 PUF domain R3-EWL): 5.03 log2 enrichment (interaction score) | binding signal (PUM1 PUF domain R5-GIR): 2.43 log2 enrichment (interaction score) | binding signal (PUM1 PUF domain R6-TFK): 7.02 log2 enrichment (interaction score) | binding signal (PUM1 PUF domain R6-HFF): 4.43 log2 enrichment (interaction score) | binding signal (PUM1 PUF domain R4-VLY): 4.53 log2 enrichment (interaction score)

GGCUAGAACUAGUGGAUCCCCCGGCGCCCGGCGGCUCGAGCCCGGGUAAGUGUAAUUAGUCUGCAUGCCGCCGGGCGCCAUGCCUGCAGGUCGACUCUAGAAAACAUG
binding signal (PUM1 PUF domain R3-EWL): 4.51 log2 enrichment (interaction score)

GGCUAGAACUAGUGGAUCCCCCGGCGCCCGGCGGCUCGAGCCCGGGUAAGUGUCAAUAGUCUGCAUGCCGCCGGGCGCCAUGCCUGCAGGUCGACUCUAGAAAACAUG
binding signal (PUM1 PUF domain R5-GIR): 4.37 log2 enrichment (interaction score)

GGCUAGAACUAGUGGAUCCCCCGGCGCCCGGCGGCUCGAGCCCGGGUAAGUGUAAAUCGUCUGCAUGCCGCCGGGCGCCAUGCCUGCAGGUCGACUCUAGAAAACAUG
binding signal (PUM1 PUF domain R1-HFK): 2.71 log2 enrichment (interaction score)

GGCUAGAACUAGUGGAUCCCCCGGCGCCCGGCGGCUCGAGCCCGGGUAAGUGAAAAUAGUCUGCAUGCCGCCGGGCGCCAUGCCUGCAGGUCGACUCUAGAAAACAUG
binding signal (PUM1 PUF domain R6-AWE): 7.15 log2 enrichment (interaction score) | binding signal (PUM1 PUF domain R6-TFK): 2.81 log2 enrichment (interaction score)

Source: PMC8384837, “Expanding the binding specificity for RNA recognition by a PUF domain”
